# Test results as given in article PMC5540273 (PLoS ONE, 2017).
# What was measured:
# Details in all cases: concentration: 1 μM, replicates: in singlicate; n = 1
# MLK1 = system: T1, MLK1
# T1 construct: gene MAP3K9
# MLK2 = system: MLK2
# MLK3 = system: MLK3
# MRCKA = system: MRCKA
# MRCKB = system: T2, MRCKB
# T2 construct: gene CDC42BPB
# MST1R = system: MST1R
# MST1 = system: T3, MST1
# T3 construct: gene STK4
# MST2 = system: T4, MST2
# T4 construct: gene STK3
# MST3 = system: T5, MST3
# T5 construct: gene STK24
# MST4 = system: MST4
# 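Also: KINOMEscan kinase panel screen.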
SMILES,%Inh (MLK1) [%],%Inh (MLK2) [%],%Inh (MLK3) [%],%Inh (MRCKA) [%],%Inh (MRCKB) [%],%Inh (MST1R) [%],%Inh (MST1) [%],%Inh (MST2) [%],%Inh (MST3) [%],%Inh (MST4) [%]
COc1cccc(-c2ccc3c(NC(=O)C4CC4)n[nH]c3n2)c1 [SB-710903],19,0,0,21,0,29,3,0,0,0
COc1cc(Nc2ncc3c(C)nc(-c4cc5ccccc5[nH]4)n3n2)cc(OC)c1OC [GW869516],93.8,89,87,4,7,0,0,29,0,0
c1ccc(Oc2ccc(Nc3ccnc4cc(-c5ccc(CNCCN6CCOCC6)o5)ccc34)cc2)nc1 [GW567145],0,0,0,0,0,16,0,0,11,0
COc1cccc(C2=C(Nc3ccc(Cl)c(C(=O)O)c3)C(=O)NC2=O)c1 [SB-390769],4,0,0,12,0,100,25,51,0,96.3
Cl.NC(=O)c1cccc(Nc2nccc(Nc3ccc(Oc4c(Cl)cccc4Cl)c(Cl)c3)n2)c1 [GW659009],0,0,0,0,0,3,75,11,0,0
Cc1cccc(Nc2nc(N[C@H]3CCNC3)ncc2C(N)=O)c1.Cl [GSK2197149],92.9,4,86,0,0,0,43,0,31,36
CN1CCN(Cc2cccc(-c3ccc4c(Nc5ccc(Oc6ccccc6)cc5)ccnc4c3)c2)CC1 [GW578342],4,5,4,0,0,35,12,0,3,0
FC(F)(F)c1ccc(/C=C/c2cncnc2Nc2ccc3[nH]c(Cc4ccccc4)nc3c2)cc1 [GW709199],19,11,1,31,26,0,2,0,0,0
COc1cc(Nc2nccc(N3CCC(NC(=O)c4cc5ccccc5s4)C3)n2)cc(OC)c1OC (stereo not shown) [GSK1379760],58,46,53,11,0,39,9,0,11,100
Cc1ccc(C)c(NC(=O)NC2CCN(c3ccnc(Nc4ccc(F)cc4)n3)C2)c1 (stereo not shown) [GSK1379720],0,0,0,11,6,38,0,0,0,0
O=C(NC1CCN(c2ccnc(Nc3ccc(F)cc3)n2)C1)c1cc2ccccc2s1 (stereo not shown) [GSK1379716],0,0,29,10,5,34,9,0,0,0
Cn1cc(-c2ccc3c(c2)CCN3C(=O)Cc2cccc(F)c2)c2c(N)ncnc21 [GSK2603358],20,11,37,5,0,49,95.8,69,15,8
CNC(=O)c1ccccc1Nc1nc(Nc2ccc(N3CCOCC3)cc2)ncc1Cl.Cl [GSK1576028],97.6,82,86,6,0,92.9,99.1,97.5,61,85
O=C(Nc1cccc(-c2nn3ncccc3c2-c2ccnc(Nc3ccccc3)n2)c1)c1c(F)cccc1F [GSK198271],0,0,11,69,88,15,47,100,12,0
c1ccc(-c2cnc3nccnn23)cc1 [AH20685],0,0,0,0,0,38,5,0,0,0
CC(=O)Nc1nc2cnc(Nc3cc(NC(=O)c4cccc(C5(C#N)CC5)c4Cl)ccc3C)nc2s1,4,10,0,5,0,13,0,12,6,0
